According to the supplement of paper PMC10849652:
Of roughly 8,800 targets only a part is listed; those with a hit were picked by preference. About 0.5% of all pairs of compound and target were hits.

Compound: CNc1nc(-c2ccc3c(N)n[nH]c3c2)cc(N2C[C@@H](C(=O)NC3CCCCC3)CC[C@H]2C)n1
Experiment: log2 fold change, soluble protein after heating vs DMSO (PISA); higher = thermal stabilisation; K562 lysate, 10 uM; active = over 0.2 and 3.5 SD of the protein, either way, in both replicates (recomputed)
Summary of the method: (§1)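 K562 pellets were dounce-homogenised in PBS pH 7.4 containing 1 mM MgCl2, and the crude extract, at 1 mg/mL protein, was exposed to 10 μM compound for 30 min. Aliquots were heated for 3 min across 48°C-58°C, pooled, brought to 0.5% NP-40 at 4°C and spun at 21,000xg for 90 min, with the supernatant taken as soluble protein. TMTpro 16plex LC-MS/MS with equalised channel sums quantified that protein. Values are log-two fold changes in thermal stability relative to solvent controls, taken from duplicates.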

UniProt P68363, sequence (P68363 whole entry, looked up): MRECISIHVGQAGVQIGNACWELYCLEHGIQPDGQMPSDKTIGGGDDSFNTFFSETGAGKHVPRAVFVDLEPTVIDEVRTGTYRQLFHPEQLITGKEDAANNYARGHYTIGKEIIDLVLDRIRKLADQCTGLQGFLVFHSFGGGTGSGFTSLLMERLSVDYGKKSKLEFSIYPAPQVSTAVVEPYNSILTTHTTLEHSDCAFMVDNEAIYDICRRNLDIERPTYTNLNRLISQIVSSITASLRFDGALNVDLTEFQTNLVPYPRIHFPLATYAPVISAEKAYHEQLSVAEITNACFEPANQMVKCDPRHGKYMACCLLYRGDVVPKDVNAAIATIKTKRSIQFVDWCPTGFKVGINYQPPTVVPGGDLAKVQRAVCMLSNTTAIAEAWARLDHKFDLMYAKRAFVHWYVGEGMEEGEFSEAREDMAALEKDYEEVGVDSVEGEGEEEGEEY
UniProt O94842, sequence (O94842 whole entry, looked up): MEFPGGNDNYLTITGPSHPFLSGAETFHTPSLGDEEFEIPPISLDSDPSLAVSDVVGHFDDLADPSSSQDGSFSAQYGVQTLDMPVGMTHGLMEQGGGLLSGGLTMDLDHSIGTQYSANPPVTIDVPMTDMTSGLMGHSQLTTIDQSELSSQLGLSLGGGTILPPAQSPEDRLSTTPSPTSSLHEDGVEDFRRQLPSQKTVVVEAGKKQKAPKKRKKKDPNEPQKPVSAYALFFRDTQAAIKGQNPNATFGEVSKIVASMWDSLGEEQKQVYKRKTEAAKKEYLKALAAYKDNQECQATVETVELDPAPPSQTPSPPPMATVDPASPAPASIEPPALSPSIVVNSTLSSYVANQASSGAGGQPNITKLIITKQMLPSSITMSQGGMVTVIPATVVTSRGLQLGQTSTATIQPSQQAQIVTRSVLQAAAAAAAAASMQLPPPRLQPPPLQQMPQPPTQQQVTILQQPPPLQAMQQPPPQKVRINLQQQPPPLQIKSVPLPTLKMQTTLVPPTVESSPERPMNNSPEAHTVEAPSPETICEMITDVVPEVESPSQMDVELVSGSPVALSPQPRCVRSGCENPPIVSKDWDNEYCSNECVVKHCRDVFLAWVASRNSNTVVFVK
UniProt Q5JUR7, sequence (Q5JUR7 whole entry, looked up): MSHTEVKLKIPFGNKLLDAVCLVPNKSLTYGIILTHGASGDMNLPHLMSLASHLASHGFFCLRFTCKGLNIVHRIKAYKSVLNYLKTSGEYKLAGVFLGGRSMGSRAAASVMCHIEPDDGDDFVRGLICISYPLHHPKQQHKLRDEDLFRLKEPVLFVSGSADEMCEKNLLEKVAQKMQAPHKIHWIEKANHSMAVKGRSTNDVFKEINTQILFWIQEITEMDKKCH
UniProt Q96K49, sequence (Q96K49 whole entry, looked up): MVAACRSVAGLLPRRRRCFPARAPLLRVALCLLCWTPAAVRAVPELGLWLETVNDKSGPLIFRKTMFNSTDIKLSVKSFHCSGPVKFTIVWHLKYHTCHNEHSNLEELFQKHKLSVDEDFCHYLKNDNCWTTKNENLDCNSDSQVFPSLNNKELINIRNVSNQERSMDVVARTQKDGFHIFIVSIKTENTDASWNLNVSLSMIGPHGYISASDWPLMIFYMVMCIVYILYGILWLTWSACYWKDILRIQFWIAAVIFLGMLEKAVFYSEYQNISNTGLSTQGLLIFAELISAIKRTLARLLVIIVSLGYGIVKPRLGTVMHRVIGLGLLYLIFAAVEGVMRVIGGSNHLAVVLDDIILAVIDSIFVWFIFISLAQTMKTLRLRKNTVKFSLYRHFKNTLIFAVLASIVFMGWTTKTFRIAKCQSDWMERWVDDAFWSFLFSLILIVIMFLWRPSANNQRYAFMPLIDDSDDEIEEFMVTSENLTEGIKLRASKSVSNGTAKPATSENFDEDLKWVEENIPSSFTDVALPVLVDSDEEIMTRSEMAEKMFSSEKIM
UniProt P42167, sequence (P42167 whole entry, looked up): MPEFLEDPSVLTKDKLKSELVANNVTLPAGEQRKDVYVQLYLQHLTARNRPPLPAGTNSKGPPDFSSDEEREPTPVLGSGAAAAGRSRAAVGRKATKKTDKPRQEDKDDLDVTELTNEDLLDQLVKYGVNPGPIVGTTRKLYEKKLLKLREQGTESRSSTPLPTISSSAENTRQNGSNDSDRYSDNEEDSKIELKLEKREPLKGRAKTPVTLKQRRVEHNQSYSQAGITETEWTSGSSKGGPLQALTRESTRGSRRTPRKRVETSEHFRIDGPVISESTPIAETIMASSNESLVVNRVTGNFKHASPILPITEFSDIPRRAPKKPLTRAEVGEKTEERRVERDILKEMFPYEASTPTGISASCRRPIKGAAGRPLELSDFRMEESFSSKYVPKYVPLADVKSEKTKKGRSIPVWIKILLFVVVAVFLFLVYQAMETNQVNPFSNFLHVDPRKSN
UniProt Q9UNY4, sequence (Q9UNY4 whole entry, looked up): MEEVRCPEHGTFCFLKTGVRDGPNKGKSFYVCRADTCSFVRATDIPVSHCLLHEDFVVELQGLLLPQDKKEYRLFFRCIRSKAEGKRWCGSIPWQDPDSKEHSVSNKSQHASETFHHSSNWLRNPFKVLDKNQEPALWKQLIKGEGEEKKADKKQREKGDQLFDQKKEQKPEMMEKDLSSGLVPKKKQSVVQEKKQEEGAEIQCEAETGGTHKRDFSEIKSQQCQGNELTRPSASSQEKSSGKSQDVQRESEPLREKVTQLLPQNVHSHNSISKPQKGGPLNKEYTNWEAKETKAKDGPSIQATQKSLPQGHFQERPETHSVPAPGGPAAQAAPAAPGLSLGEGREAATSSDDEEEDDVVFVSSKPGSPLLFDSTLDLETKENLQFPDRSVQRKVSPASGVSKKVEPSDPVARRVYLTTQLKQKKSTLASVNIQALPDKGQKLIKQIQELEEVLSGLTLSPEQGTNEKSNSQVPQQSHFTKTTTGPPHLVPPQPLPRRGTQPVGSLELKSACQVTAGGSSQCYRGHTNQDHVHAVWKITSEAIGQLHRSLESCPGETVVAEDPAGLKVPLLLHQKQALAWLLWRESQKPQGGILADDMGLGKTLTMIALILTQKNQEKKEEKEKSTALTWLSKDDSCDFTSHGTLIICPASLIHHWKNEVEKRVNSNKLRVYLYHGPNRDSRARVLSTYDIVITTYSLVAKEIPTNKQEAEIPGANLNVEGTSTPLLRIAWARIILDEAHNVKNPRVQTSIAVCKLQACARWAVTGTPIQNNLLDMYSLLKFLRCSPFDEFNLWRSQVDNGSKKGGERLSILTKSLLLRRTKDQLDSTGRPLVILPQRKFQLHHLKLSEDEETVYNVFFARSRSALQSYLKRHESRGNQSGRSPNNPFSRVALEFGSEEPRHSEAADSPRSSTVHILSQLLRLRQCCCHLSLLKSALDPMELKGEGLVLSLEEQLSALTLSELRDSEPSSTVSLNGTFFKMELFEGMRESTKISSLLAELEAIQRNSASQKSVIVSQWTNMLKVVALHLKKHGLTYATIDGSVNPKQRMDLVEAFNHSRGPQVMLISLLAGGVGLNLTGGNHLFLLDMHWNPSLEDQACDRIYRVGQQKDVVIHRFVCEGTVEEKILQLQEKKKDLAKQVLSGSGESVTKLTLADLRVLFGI
UniProt Q5TEJ8, sequence (Q5TEJ8 whole entry, looked up): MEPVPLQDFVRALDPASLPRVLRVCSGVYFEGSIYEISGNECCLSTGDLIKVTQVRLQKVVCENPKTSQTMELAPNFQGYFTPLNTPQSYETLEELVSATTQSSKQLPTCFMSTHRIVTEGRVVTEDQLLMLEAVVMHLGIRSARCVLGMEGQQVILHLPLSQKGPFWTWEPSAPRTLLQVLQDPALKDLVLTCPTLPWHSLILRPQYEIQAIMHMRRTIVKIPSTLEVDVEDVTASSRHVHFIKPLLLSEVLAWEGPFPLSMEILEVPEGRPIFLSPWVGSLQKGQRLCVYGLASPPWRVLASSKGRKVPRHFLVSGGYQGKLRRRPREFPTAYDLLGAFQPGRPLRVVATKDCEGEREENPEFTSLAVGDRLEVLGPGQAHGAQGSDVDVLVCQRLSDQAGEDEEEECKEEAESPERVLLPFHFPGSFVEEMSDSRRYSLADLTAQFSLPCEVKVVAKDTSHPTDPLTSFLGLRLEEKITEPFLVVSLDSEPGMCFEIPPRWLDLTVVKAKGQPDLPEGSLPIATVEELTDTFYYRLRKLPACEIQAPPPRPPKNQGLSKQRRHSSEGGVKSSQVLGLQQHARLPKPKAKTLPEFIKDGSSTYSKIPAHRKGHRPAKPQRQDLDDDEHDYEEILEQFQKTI
UniProt O95857, sequence (O95857 whole entry, looked up): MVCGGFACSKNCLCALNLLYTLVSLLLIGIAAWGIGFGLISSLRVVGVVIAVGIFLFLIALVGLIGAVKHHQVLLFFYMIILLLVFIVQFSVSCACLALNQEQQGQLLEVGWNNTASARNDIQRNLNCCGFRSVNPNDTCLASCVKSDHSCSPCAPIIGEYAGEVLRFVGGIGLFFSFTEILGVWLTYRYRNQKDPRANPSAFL
UniProt Q13595, sequence (Q13595 whole entry, looked up): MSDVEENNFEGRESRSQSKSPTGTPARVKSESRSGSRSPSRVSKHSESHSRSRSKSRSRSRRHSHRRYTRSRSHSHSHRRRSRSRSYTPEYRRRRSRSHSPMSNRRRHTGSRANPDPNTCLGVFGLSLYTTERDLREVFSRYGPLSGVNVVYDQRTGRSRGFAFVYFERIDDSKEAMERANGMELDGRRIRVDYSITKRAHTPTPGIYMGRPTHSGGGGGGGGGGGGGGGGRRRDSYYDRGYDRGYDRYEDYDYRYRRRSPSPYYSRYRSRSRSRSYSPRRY
UniProt P28289, sequence (P28289 whole entry, looked up): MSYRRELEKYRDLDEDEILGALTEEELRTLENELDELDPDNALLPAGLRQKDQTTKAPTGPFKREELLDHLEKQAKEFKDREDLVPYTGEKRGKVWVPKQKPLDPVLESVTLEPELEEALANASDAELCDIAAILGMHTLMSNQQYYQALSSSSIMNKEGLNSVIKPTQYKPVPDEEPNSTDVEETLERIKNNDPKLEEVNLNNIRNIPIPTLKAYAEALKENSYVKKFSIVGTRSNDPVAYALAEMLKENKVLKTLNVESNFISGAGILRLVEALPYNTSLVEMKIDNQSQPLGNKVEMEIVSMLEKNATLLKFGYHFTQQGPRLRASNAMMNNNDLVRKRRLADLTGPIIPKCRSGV

log2 fold change, inactive:
TPP2 (UniProt Q5VZU9) 0.068
TUBGCP3 (UniProt Q96CW5) -0.024
TEX30 (UniProt Q5JUR7) 0.07
TPM1 isoform 4 (UniProt P09493) -0.12
TRAPPC9 isoform 2 (UniProt Q96Q05) -0.075
TUT4 (UniProt Q5TAX3) 0.039
TRIM33 (UniProt H0Y612) 0.075
TECR (UniProt Q9NZ01) -0.008
TP53RK (UniProt Q96S44) -0.026
THEMIS2 (UniProt Q5TEJ8) 0
TTC38 (UniProt Q5R3I4) 0.034
TPM4 (UniProt P67936) 0.022
TMOD1 (UniProt P28289) -0.009
TOX4 (UniProt O94842) -0.022
TMEM199 (UniProt Q8N511) -0.001
UBE4A isoform 2 (UniProt Q14139) -0.073
TMEM87B (UniProt Q96K49) -0.045
TMPO (UniProt P42167) 0.029
TTI2 (UniProt Q6NXR4) 0.006
TUBB3 (UniProt Q13509) -0.034
TUBB (UniProt P07437) 0.007
TLK1 isoform 2 (UniProt Q9UKI8) 0.023
TRA2A (UniProt Q13595) 0.031
TBL2 (UniProt Q9Y4P3) -0.003
UBR4 (UniProt Q5T4S7) -0.034
TPM4 isoform 2 (UniProt P67936) 0.028
TBL3 (UniProt Q12788) 0.01
TTF2 (UniProt Q9UNY4) 0.005
TJP1 isoform 2 (UniProt Q07157) 0.043
TRIM65 (UniProt Q6PJ69) -0.014
UBE3C (UniProt Q15386) 0.024
UBAP2 (UniProt Q5T6F2) 0.005
TUBA1B (UniProt P68363) 0.003
TSPAN13 (UniProt O95857) 0.299

Compound: COC(=O)N[C@@H](C)CNc1nccc(-c2cn(C(C)C)nc2-c2cc(Cl)cc(NS(C)(=O)=O)c2F)n1 [encorafenib]
Experiment: as above
Summary of the method: as §1

log2 fold change, inactive:
TPP2 (UniProt Q5VZU9) -0.076
TUBGCP3 (UniProt Q96CW5) 0.024
TEX30 (UniProt Q5JUR7) 0.047
TPM1 isoform 4 (UniProt P09493) 0.02
TRAPPC9 isoform 2 (UniProt Q96Q05) 0.022
TUT4 (UniProt Q5TAX3) 0.059
TRIM33 (UniProt H0Y612) 0.014
TECR (UniProt Q9NZ01) 0.068
TP53RK (UniProt Q96S44) 0.028
THEMIS2 (UniProt Q5TEJ8) -0.027
TTC38 (UniProt Q5R3I4) -0.045
TPM4 (UniProt P67936) 0.028
TMOD1 (UniProt P28289) -0.004
TOX4 (UniProt O94842) -0.011
TMEM199 (UniProt Q8N511) -0.011
UBE4A isoform 2 (UniProt Q14139) 0.018
TMEM87B (UniProt Q96K49) -0.055
TMPO (UniProt P42167) 0.035
TTI2 (UniProt Q6NXR4) 0.072
TUBB3 (UniProt Q13509) -0.004
TUBB (UniProt P07437) -0.013
TLK1 isoform 2 (UniProt Q9UKI8) -0.045
TRA2A (UniProt Q13595) -0.017
TBL2 (UniProt Q9Y4P3) 0.057
UBR4 (UniProt Q5T4S7) 0.003
TPM4 isoform 2 (UniProt P67936) -0.004
TBL3 (UniProt Q12788) -0.021
TTF2 (UniProt Q9UNY4) -0.018
TJP1 isoform 2 (UniProt Q07157) -0.013
TRIM65 (UniProt Q6PJ69) -0.002
UBE3C (UniProt Q15386) 0.076
UBAP2 (UniProt Q5T6F2) 0.033
TUBA1B (UniProt P68363) -0.004
TSPAN13 (UniProt O95857) -0.007

Compound: COC(=O)[C@H](CCSC)NC(=O)C1=C(C=C(C=C1)NC[C@H](CS)N)C2=CC=CC=C2
Experiment: as above
Summary of the method: as §1

log2 fold change, inactive:
TPP2 (UniProt Q5VZU9) 0.058
TUBGCP3 (UniProt Q96CW5) 0.011
TEX30 (UniProt Q5JUR7) 0.007
TPM1 isoform 4 (UniProt P09493) -0.088
TRAPPC9 isoform 2 (UniProt Q96Q05) -0.015
TUT4 (UniProt Q5TAX3) 0.125
TRIM33 (UniProt H0Y612) 0.122
TECR (UniProt Q9NZ01) -0.104
TP53RK (UniProt Q96S44) 0.025
THEMIS2 (UniProt Q5TEJ8) 0.023
TTC38 (UniProt Q5R3I4) 0.013
TPM4 (UniProt P67936) -0.028
TMOD1 (UniProt P28289) -0.002
TOX4 (UniProt O94842) -0.082
TMEM199 (UniProt Q8N511) -0.093
UBE4A isoform 2 (UniProt Q14139) -0.102
TMEM87B (UniProt Q96K49) 0.017
TMPO (UniProt P42167) -0.163
TTI2 (UniProt Q6NXR4) 0.015
TUBB3 (UniProt Q13509) 0.072
TUBB (UniProt P07437) 0.081
TLK1 isoform 2 (UniProt Q9UKI8) -0.14
TRA2A (UniProt Q13595) 0.068
TBL2 (UniProt Q9Y4P3) -0.036
UBR4 (UniProt Q5T4S7) 0.018
TPM4 isoform 2 (UniProt P67936) -0.077
TBL3 (UniProt Q12788) 0.072
TTF2 (UniProt Q9UNY4) -0.01
TJP1 isoform 2 (UniProt Q07157) 0.011
TRIM65 (UniProt Q6PJ69) 0.089
UBE3C (UniProt Q15386) -0.145
UBAP2 (UniProt Q5T6F2) -0.021
TUBA1B (UniProt P68363) 0.085
TSPAN13 (UniProt O95857) 0.049
